Assay outcomes as filed in PubChem BioAssay.
HCV NS3h FP – blocks HCV NS3 helicase binding to DNA; NS3h Cy5-dT15 DNA binding, fluorescence polarization; inhibition, % at 100 µM; 16,000 tested, 1.6% active;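 active means inhibition above the average over every tested compound plus 3 SD, cut at about 40% in these data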
Cy5 interf NS3h – counter-screen for HCV NS3 helicase inhibitors: fluorescence interference. fluorescence interference ratio at 100 µM. Cy5-dT15 DNA with NS3h; actives lie on both sides; signal over control mean, under 1 quenches. 16,000 tested, 6% active;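 active means compound fluorescence over control fluorescence at most 0.8, a quencher, or at least a set upper limit, an enhancer; inactive means ratio between 0.8 and the set upper limit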
HCV NS3h conf – hepatitis C NS3 helicase inhibition, confirmation | inhibition, % at 100 µM | 240 tested, 20% active | AID 720485 | NS3h binding to Cy5-dT15 DNA, fluorescence polarization | shares compounds with HCV NS3h FP;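 active means percent inhibition of 50% or more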
SSB FP counter – E. coli SSB-DNA binding inhibition, NS3h counter-screen; shares compounds with HCV NS3h FP; E. coli SSB binding Cy5-dT15, fluorescence polarization; inhibition, % at 100 µM; 240 tested, 40% active;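 active means inhibition of at least 50%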;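 further: displacers lower Cy5 polarization so higher inhibition means more SSB displaced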
Target sequence (P0AGE0 whole entry, looked up): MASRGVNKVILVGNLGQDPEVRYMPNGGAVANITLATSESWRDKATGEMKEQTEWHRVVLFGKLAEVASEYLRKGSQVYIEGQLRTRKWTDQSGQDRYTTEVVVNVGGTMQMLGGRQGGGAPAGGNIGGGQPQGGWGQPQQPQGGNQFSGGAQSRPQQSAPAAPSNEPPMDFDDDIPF
Cy5 SSB interf – Cy5 fluorescence interference in NS3h counter-screen. shares compounds with HCV NS3h FP. 240 tested, 8% active. fluorescence interference ratio at 100 µM. Cy5-dT15/E. coli SSB fluorescence interference; actives lie on both sides;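 active means fluorescence interference ratio at or above 1.2, signal boosting, or at or below 0.8, signal quenching; inactive means ratio between 0.8 and 1.2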;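 further: ratio of compound well signal to mean negative control signal so 1 means no effect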
Cy5 interf conf – Cy5 fluorescence interference, confirmation counter-screen. Cy5-dT15 DNA/NS3h fluorescence interference counterscreen. shares compounds with HCV NS3h FP. 240 tested, 44% active. fluorescence interference ratio at 100 µM, hits read low;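 active means fluorescence interference ratio at or below 0.8 quencher or at or above a set limitenhancer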;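 further: ratio of compound fluorescence to mean of negative controls so 1 means no interference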
The depositor's hits bear a star. The list is not random: actives were taken first. Their share in the collection is about 6.9%.

Screening CCCCC1(C)NCCN2C(=O)CSC21 (stereo unspecified) returned HCV NS3h FP 3 and Cy5 interf NS3h 1.1.
Screening O=C1CC(=O)N(c2ccc(Cl)c(Cl)c2)C(=S)N1 returned HCV NS3h FP 19 and Cy5 interf NS3h 0.62*.
Screening CN(C)C(=O)C(c1ccccc1)c1ccccc1 returned HCV NS3h FP -1 and Cy5 interf NS3h 0.96.
For COC(=O)c1ccc(-c2ccc(C=C3C(=O)NC(=S)NC3=O)o2)cc1 the results were HCV NS3h FP 18 and Cy5 interf NS3h 1.1.
For CC(Nc1ccc([N+](=O)[O-])c2cccnc12)c1ccc(Br)cc1 (stereo unspecified) the results were HCV NS3h FP 26 and Cy5 interf NS3h 0.68*.
For Cc1cc(/C=C2\C(=O)NC(=O)N(c3cccc(Br)c3)C2=O)c(C)n1C the results were HCV NS3h FP 5 and Cy5 interf NS3h 1.2.
Screening O=C1NC(=O)C(=Cc2ccc(-c3cc([N+](=O)[O-])ccc3O)o2)C(=O)N1 returned HCV NS3h FP 185*, Cy5 interf NS3h 1.7*, HCV NS3h conf 100*, SSB FP counter 100*, Cy5 SSB interf 0.91 and Cy5 interf conf 1.2.
For Nc1ccc(Br)cc1C(=O)c1ccc(Cl)cc1Cl the results were HCV NS3h FP -2 and Cy5 interf NS3h 1.
